Bioassay records deposited in PubChem BioAssay by several laboratories.
sEH activator = increases human soluble epoxide hydrolase activity | AID 717 | activation, % at 2 µM | actives 0.04% (n = 91,000) | purified human sEH enzymatic activity, activator screen; in the data active means activation above about 37%
CYP2C9 activ = CYP2C9 (human) activation | activation factor at 5 µM | P11712 | actives 1.4% (n = 96,000) | recombinant CYP2C9, luciferin-H conversion, luminescence; active compounds read high; factor 1 = untreated enzyme, 0 = blocked;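 active means activation factor of 2 or more for CYP2C9 at a 5 µM dose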
Target sequence (P11712 whole entry, looked up): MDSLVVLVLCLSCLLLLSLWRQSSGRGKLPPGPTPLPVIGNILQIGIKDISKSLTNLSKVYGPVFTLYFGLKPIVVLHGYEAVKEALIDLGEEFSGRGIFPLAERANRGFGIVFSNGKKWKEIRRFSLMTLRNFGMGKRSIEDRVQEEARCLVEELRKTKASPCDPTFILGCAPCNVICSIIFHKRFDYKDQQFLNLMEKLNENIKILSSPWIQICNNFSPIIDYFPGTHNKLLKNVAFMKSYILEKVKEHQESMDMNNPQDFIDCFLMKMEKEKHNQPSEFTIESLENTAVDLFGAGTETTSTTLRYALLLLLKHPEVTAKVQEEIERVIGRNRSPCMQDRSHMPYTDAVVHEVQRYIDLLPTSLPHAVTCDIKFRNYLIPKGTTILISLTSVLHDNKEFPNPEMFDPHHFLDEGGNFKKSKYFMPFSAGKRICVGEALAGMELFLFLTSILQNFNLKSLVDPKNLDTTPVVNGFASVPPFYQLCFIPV
CYP2C9 inhib = blocks human cytochrome P450 2C9 | actives 20% (n = 96,000) | inhibition, % at 5 µM | P11712 | CYP2C9 Supersomes, luciferin-H conversion, luminescence;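 active means blocking of liver enzyme CYP2C9 beyond about 50% at 5 µM, limit read from the data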
CYP2C19 inhib = inhibitors of human CYP2C19 | AID 778 | P33261 | CYP2C19 Supersomes, luciferin-H EGE luminescence, 30 min | actives 21% (n = 96,000) | inhibition, % at 5 µM;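 active means CYP2C19 inhibition above a set limit at 5 µM in the primary screen, cut at about 50% in these data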
sEH inhibitor = blocks human soluble epoxide hydrolase activity. AID 707. recombinant human sEH enzymatic activity assay. inhibition, % at 2 µM. actives 0.34% (n = 91,000). P34913; in the data active means inhibition above about 80%
CYP2C19 activ = activators of human cytochrome P450 2C19 | 96,000 tested, under 10 active | P33261 | AID 1025 | recombinant CYP2C19, luciferin-H EGE luminescence; active compounds read high; 0 = fully inhibited enzyme, 1 = untreated enzyme | activation factor at 5 µM;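 active means activation factor of at least 2 at 5 µM in the primary screen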
A number is an active result. The list is not random: actives were taken first. Their share in the collection is about 27%.

For CCOC(=O)C1(S(=O)(=O)c2ccccc2)CCN(Cc2ccc(Cl)cc2)CC1 the results were sEH activator inactive, CYP2C9 activ inactive, CYP2C9 inhib inactive, CYP2C19 inhib inactive, sEH inhibitor inactive and CYP2C19 activ inactive.
For CON(c1nc(Cl)nc(N(C)C)n1)S(=O)(=O)c1ccccc1Cl the results were sEH activator inactive, CYP2C9 activ inactive, CYP2C9 inhib inactive, CYP2C19 inhib 69.4, sEH inhibitor inactive and CYP2C19 activ inactive.
For COc1ccc(C(NC(=O)C(C)(C)C)NC(=O)C(C)(C)C)cc1 the results were sEH activator inactive and sEH inhibitor inactive.
For CCOC(=O)c1c(C)[nH]c(C)c1C(=O)COC(=O)c1ccc(Cl)c(S(=O)(=O)NCc2ccccc2)c1 the results were sEH activator inactive, CYP2C9 activ inactive, CYP2C9 inhib 80, CYP2C19 inhib 82, sEH inhibitor inactive and CYP2C19 activ inactive.
CCN(CC)c1ccc(NC(=O)/C=C/c2cc(Br)ccc2OC)cc1 was read as sEH activator inactive, CYP2C9 activ 2.2, CYP2C9 inhib inactive, CYP2C19 inhib inactive, sEH inhibitor inactive and CYP2C19 activ inactive.
Cc1cc2nncn2c(Cc2ccccc2)n1 was read as CYP2C9 activ inactive, CYP2C9 inhib inactive, CYP2C19 inhib inactive and CYP2C19 activ inactive.
COCCCn1c(SCc2cc(=O)[nH]c3ccccc23)nnc1-c1ccco1 was read as sEH activator inactive, CYP2C9 activ inactive, CYP2C9 inhib inactive, CYP2C19 inhib inactive, sEH inhibitor inactive and CYP2C19 activ inactive.
`Cc1cc(C)nc(NC2=NCC(=O)N2c2ccc3c(c2)OCCO3)n1` gave sEH activator inactive, CYP2C9 activ inactive, CYP2C9 inhib inactive, CYP2C19 inhib inactive, sEH inhibitor inactive and CYP2C19 activ inactive.
CCOC(=O)c1c(C)[nH]c(C)c1C(=O)COC(=O)[C@@H](NC(=O)c1ccccc1OCC)C(C)C was read as sEH activator inactive, CYP2C9 activ inactive, CYP2C9 inhib 98.5, CYP2C19 inhib 100.4, sEH inhibitor inactive and CYP2C19 activ inactive.
Cc1noc(C)c1COC(=O)c1cc2c3ccccc3n(C)c2s1 was read as sEH activator inactive, CYP2C9 activ inactive, CYP2C9 inhib 81, CYP2C19 inhib 57, sEH inhibitor inactive and CYP2C19 activ inactive.
`Cc1nn(-c2ccccc2)c(C)c1/C=N/n1c(-c2ccc(C(C)(C)C)cc2)n[nH]c1=S` gave sEH activator inactive, CYP2C9 activ inactive, CYP2C9 inhib 82, CYP2C19 inhib inactive, sEH inhibitor inactive and CYP2C19 activ inactive.
COc1ccc(OC)c(C(=O)CSc2nnc(Cc3cccs3)n2CCc2ccccc2)c1 was read as sEH activator inactive, CYP2C9 activ inactive, CYP2C9 inhib inactive, CYP2C19 inhib 55, sEH inhibitor inactive and CYP2C19 activ inactive.
`CCn1c(SCC(=O)Nc2nc(C)c(C)s2)nnc1-c1ccco1` gave sEH activator inactive, CYP2C9 activ inactive, CYP2C9 inhib inactive, CYP2C19 inhib 80, sEH inhibitor inactive and CYP2C19 activ inactive.
For OCCN(Cc1ccccc1)CC1CCCCC1 the results were sEH activator inactive, CYP2C9 activ inactive, CYP2C9 inhib inactive, CYP2C19 inhib inactive, sEH inhibitor inactive and CYP2C19 activ inactive.
For CCn1c(SCCOc2ccc(OC)cc2)nnc1C(CO)NC(=O)c1ccc(OC)cc1 (stereo not given) the results were sEH activator inactive, CYP2C9 activ inactive, CYP2C9 inhib 88.4, CYP2C19 inhib 63.6, sEH inhibitor inactive and CYP2C19 activ inactive.
`O=C(Cn1c(=O)n(Cc2ccco2)c(=O)c2c3c(sc21)CCCCC3)c1ccccc1` gave sEH activator inactive, CYP2C9 activ inactive, CYP2C9 inhib 53, CYP2C19 inhib inactive, sEH inhibitor inactive and CYP2C19 activ inactive.
O=C(COC(=O)Cn1c(C(F)(F)F)nc2ccccc21)Nc1ccc2c(c1)OCCO2 was read as sEH activator inactive, CYP2C9 activ inactive, CYP2C9 inhib inactive, CYP2C19 inhib inactive, sEH inhibitor inactive and CYP2C19 activ inactive.
`CC(C)COc1ccc(C(=O)NCc2ccco2)cc1` gave sEH activator inactive, CYP2C9 activ inactive, CYP2C9 inhib inactive, CYP2C19 inhib inactive, sEH inhibitor inactive and CYP2C19 activ inactive.
Screening COc1ccc(OC)c(-n2nnnc2SCC(=O)O)c1 returned sEH activator inactive, CYP2C9 activ inactive, CYP2C9 inhib inactive, CYP2C19 inhib inactive, sEH inhibitor inactive and CYP2C19 activ inactive.
Screening CNC(=O)CN(C)S(=O)(=O)c1ccc(OC)c(Cl)c1 returned sEH activator inactive, CYP2C9 activ inactive, CYP2C9 inhib inactive, CYP2C19 inhib inactive, sEH inhibitor inactive and CYP2C19 activ inactive.
`CN(C)c1nc(C(N)=O)nc(N2CCOCC2)n1` gave sEH activator inactive, CYP2C9 activ inactive, CYP2C9 inhib inactive, CYP2C19 inhib inactive, sEH inhibitor inactive and CYP2C19 activ inactive.
`O=S(=O)(NCCc1ccncc1)c1ccc(S(=O)(=O)N2CCCCCC2)cc1` gave sEH activator inactive, CYP2C9 activ inactive, CYP2C9 inhib 92.5, CYP2C19 inhib 98.7, sEH inhibitor inactive and CYP2C19 activ inactive.
C=CCN(C(=O)CCC(=O)Nc1cc(C)on1)C(C(=O)NC1CCCC1)c1cccnc1 (stereo not given) was read as sEH activator inactive, CYP2C9 activ inactive, CYP2C9 inhib 68, CYP2C19 inhib inactive, sEH inhibitor inactive and CYP2C19 activ inactive.
Screening CCOC(=O)Cc1csc(SCC(=O)Nc2sc3c(c2C(N)=O)CCC3)n1 returned CYP2C9 activ inactive, CYP2C9 inhib 50, CYP2C19 inhib inactive and CYP2C19 activ inactive.
COc1ccc(S(=O)(=O)N(C)CC(=O)NC2CCCCC2)cc1Cl was read as sEH activator inactive, CYP2C9 activ 2.4, CYP2C9 inhib inactive, CYP2C19 inhib 53, sEH inhibitor inactive and CYP2C19 activ inactive.
Screening CN(C)c1nc(NS(=O)(=O)c2ccc(Cl)cc2)nc(N(C)C)n1 returned sEH activator inactive, CYP2C9 activ inactive, CYP2C9 inhib inactive, CYP2C19 inhib inactive, sEH inhibitor inactive and CYP2C19 activ inactive.
`O=C(c1ccccc1)N(c1ccccc1)C1C=CS(=O)(=O)C1` (stereo not given) gave sEH activator inactive, CYP2C9 activ inactive, CYP2C9 inhib inactive, CYP2C19 inhib inactive, sEH inhibitor inactive and CYP2C19 activ inactive.
Screening CCCNC(=O)c1ccc2nc(-c3ccccc3)c(-c3ccccc3)nc2c1 returned sEH activator inactive, CYP2C9 activ inactive, CYP2C9 inhib 51, CYP2C19 inhib inactive, sEH inhibitor inactive and CYP2C19 activ inactive.
For CCCS(=O)(=O)NCCc1cc2ccc(C)cc2[nH]c1=O the results were sEH activator inactive and sEH inhibitor inactive.
Screening N#CC1(c2ccccc2)CCCN1C(=O)c1ccccc1Cl (stereo not given) returned sEH activator inactive, CYP2C9 activ inactive, CYP2C9 inhib inactive, CYP2C19 inhib inactive, sEH inhibitor inactive and CYP2C19 activ inactive.
